An excerpt weighted towards active compounds, which were near 8.9% of everything screened.
NPSR antag: blocks cAMP signaling of the human neuropeptide S receptor | Q6W5P4 | CHO-NPSR cells, cAMP TR-FRET, antagonist mode | Potency, µM (highest dose often 38.3 µM), for inactives: at the top dose activity change, negative = inhibition, most hits filed as inhibitors | 1% of 220,000 active; further: potency means the concentration at half of the fitted maximal effect; on the % scale 0 is the no-effect control and ±100 the full control effect; nearly all actives have a fitted effect of over 50% in size
12-hLO inh: inhibitors of human 12-lipoxygenase (ALOX12) | 0.12% of 150,000 active | AID 1452 | purified 12-hLO, xylenol orange hydroperoxide absorbance | Potency, µM (top dose mostly 57.1 µM), without a hit: at the highest dose activity change, negative = inhibition, hits mostly inhibitors; further: potency means the concentration at half of the fitted maximal effect; on the % scale 0 is the no-effect control and ±100 the full control effect; nearly all actives have a fitted effect of over 55% in size
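Hydroperoxide formation by human 12-lipoxygenase from 40 uM arachidonic acid was followed colorimetrically via ferric-xylenol orange complex, using the 573/405 nm absorbance ratio. Enzyme concentration was 150 nM, with 30 min reaction at room temperature.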
IMPase inh: cell-permeable inhibitors of inositol monophosphatase (IMPase); P97697; inhibition (IP1 accumulation), % at 46.1 µM; 120,000 tested, under 10 active; CHO-M1 cells, IP1 accumulation, HTRF TR-FRET ratio; active means well fitted curve in the direction sought with a large enough effect in the signal ratio, not every such curve was filed as active; inconclusive means small, poorly fitted or top-dose-only effect, or a change in a side signal; inactive means no such curve, though single readings can be large or run the other way; the % refers to the signal ratio;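 further: cells stimulated with carbachol in lithium chloride buffer; plate controls were DMSO basal wells for no effect and reference inhibitor wells for full effect; higher means more IMPase inhibition seen as more IP1 and lower FRET ratio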
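Carbachol-driven Gq signalling in CHO-M1 cells (2000/well) generates IP1. Compounds that block IMPase raise IP1 and so reduce the FRET signal from Eu-anti-IP1 and d2-IP1 after a 10 min room-temperature lysis.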
ALDH1A1 inh-1: blocks purified human ALDH1A1 activity; P00352; Purified ALDH1A1, NADH fluorescence, propionaldehyde substrate; Potency, µM (top dose mostly 75.3 µM), for the others: at the highest dose activity, negative = inhibition, hits mostly inhibitors; 7.3% of 220,000 active; active means well fitted inhibition curve with a large enough effect, not every such curve was filed as active; inconclusive means small, poorly fitted or top-dose-only effect, or another doubt; inactive means no such curve, though single readings can be large or run the other way;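 further: potency means the concentration at half of the fitted maximal effect; plate controls were no enzyme wells and a reference inhibitor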
Target sequence (P00352 whole entry, looked up): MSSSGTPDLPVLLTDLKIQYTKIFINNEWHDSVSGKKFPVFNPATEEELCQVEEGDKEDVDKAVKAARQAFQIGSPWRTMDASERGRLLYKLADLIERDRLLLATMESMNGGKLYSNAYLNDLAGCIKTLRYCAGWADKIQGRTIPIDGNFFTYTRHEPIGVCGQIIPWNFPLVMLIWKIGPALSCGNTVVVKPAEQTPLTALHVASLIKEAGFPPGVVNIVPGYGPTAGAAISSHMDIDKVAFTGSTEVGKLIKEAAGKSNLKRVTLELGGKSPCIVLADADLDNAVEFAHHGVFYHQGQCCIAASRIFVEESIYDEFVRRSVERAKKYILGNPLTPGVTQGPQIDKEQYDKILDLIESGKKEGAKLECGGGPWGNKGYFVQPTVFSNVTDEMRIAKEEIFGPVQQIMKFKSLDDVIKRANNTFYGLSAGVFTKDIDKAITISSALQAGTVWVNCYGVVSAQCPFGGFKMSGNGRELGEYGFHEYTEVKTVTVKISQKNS
HPGD inh: inhibitors of human 15-hydroxyprostaglandin dehydrogenase (HPGD) | purified HPGD, NADH fluorescence kinetic, PGE2 substrate | 4.3% of 150,000 active | AID 894 | P15428 | Potency, µM, for the others: at the top dose activity change, negative = inhibition, most hits filed as inhibitors; active means well fitted inhibition curve with a large enough effect, not every such curve was filed as active; inconclusive means small, poorly fitted or top-dose-only effect, or another doubt; inactive means no such curve, though single readings can be large or run the other way; further: potency means the concentration at half of the fitted maximal effect; on the % scale 0 is the no-effect control and ±100 the full control effect
Target sequence (P15428 whole entry, looked up): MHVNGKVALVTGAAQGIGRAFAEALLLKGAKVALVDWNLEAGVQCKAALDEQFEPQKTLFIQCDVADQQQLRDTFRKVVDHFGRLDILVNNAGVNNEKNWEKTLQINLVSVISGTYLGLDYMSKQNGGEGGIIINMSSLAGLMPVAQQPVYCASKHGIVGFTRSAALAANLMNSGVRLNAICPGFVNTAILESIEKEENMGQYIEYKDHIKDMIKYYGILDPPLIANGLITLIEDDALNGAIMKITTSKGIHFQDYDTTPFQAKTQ
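NADH formation kinetics: reaction with 30 uM PGE2 and 1 mM NAD+ (final), 20 nM enzyme, Tris-HCl pH 8 with Tween 20, after 15 min compound preincubation at room temperature. Fluorescence change, last versus first of five reads.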
IMPase Li inh: membrane-permeable IMPase blocker, potentiated with lithium. AID 1457. CHO-M1 cells, IP1 TR-FRET (IP-One), carbachol + lithium. 0.35% of 210,000 active. Potency, µM (highest dose often 59.4 µM), inactives show at the top dose activity, negative = IMPase inhibition, actives largely listed as inhibitors;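 further: IP1 builds up when IMPase is blocked and the TR-FRET signal falls; potency means the concentration at half of the fitted maximal effect; plate controls were basal vehicle for no effect and high inhibitor control for full effect; nearly all actives have a fitted effect of over 50% in size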
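Lithium-sensitised IP1 accumulation assay; M1-expressing CHO cells treated 30 min at 37C with compound. Competitive antibody detection by time-resolved FRET followed a 10 min room-temperature lysis step.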
HPGD inh cf: human HPGD enzyme inhibition, confirmation; shares compounds with HPGD inh; 90% of 90 active; Potency, µM (titrated, usually from 57.1 µM), inactives show at the top dose activity change, negative = inhibition, usual class: inhibitors; recombinant HPGD, NADH fluorescence, PGE2 substrate; calls by dose curve
ALDH1A1 inh-2: Inhibits human ALDH1A1, confirmation and counter-screen | shares compounds with ALDH1A1 inh-1 | Potency, µM (doses to about 57.1 µM), for inactives: top-dose activity change, negative = inhibition, actives largely listed as inhibitors | purified ALDH1A1, NADH fluorescence, propionaldehyde/NAD+ | 90% of 90 active; calls by dose curve
The depositor's hits bear a star; ? = inconclusive; . = no result shown; [ ] = dose if it differs, or a comment. Unless noted, the call rests on the fitted dose curve; in most records, active means well fitted curve in the direction sought with a large enough effect; inconclusive means small, poorly fitted or top-dose-only effect, or another doubt; inactive means no such curve, though single readings can be large; an effect the other way counts as inactive or inconclusive.

SMILES	NPSR antag	12-hLO inh	IMPase inh	ALDH1A1 inh-1	HPGD inh	IMPase Li inh	HPGD inh cf	others
Cc1ccccc1C(=O)N1CCc2ccccc2C1	-9%[46.1 µM]	-8%	6	?	0.63µM*	40%[38.3 µM]	2.5µM*
CC(=O)Nc1ccc(S(=O)(=O)N2CCSC2c2ccco2)cc1 (centres undefined)	9%	.	.	?	.	2%	.
COc1cc(OC)cc(-c2n[nH]c(=S)n2-c2ccc3c(c2)OCCO3)c1	-21%	.	.	-6%	.	0%	.
Cc1ccc(NS(=O)(=O)c2cc(C(=O)N3CCc4ccccc4C3)ccc2Cl)cc1	?	-2%	4	6%	-21%	32%[38.3 µM]	-36%
COc1ccccc1C(=O)Nc1ccc(C(=O)N2CCCC2)cc1	-11%[46.1 µM]	2%	4	-5%	1.4µM*	18%[38.3 µM]	1µM*
COc1ccccc1-c1c(C)oc2cc(OC(=O)c3ccco3)ccc2c1=O	-12%[46.1 µM]	-5%	-11	-7%	-4%	18%[38.3 µM]	.
CCCN1C(=O)c2ccc(C(=O)Nc3cc(C)on3)cc2C1=O	-8%[46.1 µM]	3%	-4	0.4µM*	-8%	-1%	.	ALDH1A1 inh-2=0.79µM*
O=C(c1cc2c(s1)CCCC2)N1CCN(Cc2ccc3c(c2)OCO3)CC1	?	-11%	7	14µM*	-27%	13%[38.3 µM]	.
CCN(CC)C(=O)c1sc2nc(-c3cccs3)cc(-c3ccc(Cl)cc3)c2c1N	-20%[46.1 µM]	-1%	?	?	6.3µM*	?	10µM*
O=C1ON=C(c2ccccc2)/C1=C/c1ccc(-c2ccccc2[N+](=O)[O-])o1	7.9µM*	-2%	.	10µM*	1.6µM*	11%	0.45µM*
O=C(Nc1ccc(C(=O)N2CCCCC2)cc1)c1ccc(Br)cc1	-2%[46.1 µM]	-5%	9	14µM*	0.63µM*	-2%[38.3 µM]	0.35µM*
O=C(CN(Cc1ccc2c(c1)OCO2)C(=O)CNS(=O)(=O)c1ccccc1)NCc1ccco1	-11%[46.1 µM]	-2%	-2	4.5µM*	-9%	3%[38.3 µM]	.
O=C(NCCc1ccc(Cl)cc1)C1CCC(CNc2c(N3CCCCC3)c(=O)c2=O)CC1 (centres undefined)	-6%	-4%	.	-2%	-28%	6%	18µM*
Cc1oc(-c2cccc(Cl)c2)nc1CSc1nc2c(c(=O)[nH]1)CCC2	18%	-7%	.	4%	0.56µM*	-3%	1.3µM*
O=C(NNC(=O)C1CCCO1)c1ccccc1Cl (centres undefined)	3%[46.1 µM]	2%	7	0%	-15%	4%[38.3 µM]	.
COc1ccc(S(=O)(=O)Nc2cc(Sc3ncn[nH]3)c(O)c3ccccc23)cc1	?	?	21	?	1.1µM*	65%[38.3 µM]	0.35µM*
CN=C1NN=C(c2cc(C)n(-c3c(C)n(C)n(-c4ccccc4)c3=O)c2C)CS1	30%	0%	.	-1%	-27%	-7%	.
Cc1cc(C(F)(F)F)c(C#N)c(SCC(=O)Nc2nc3cc(Br)ccc3s2)n1	0%	-12%	.	9%	?	-5%	.
COc1ccccc1-c1nnc2sc(COc3ccc(Cl)cc3)nn12	?	-4%	7	11%	-24%	4%	.
CC(=O)NC(O)C(=O)c1ccccc1 (centres undefined)	4%[46.1 µM]	-6%	27	-3%	-8%	2%[38.3 µM]	.
Cc1ccc(S(=O)(=O)N2CCN(S(=O)(=O)c3ccccc3)C2c2ccc(N(C)C)cc2)cc1 (centres undefined)	-26%[46.1 µM]	3%	5	?	-16%	26%[38.3 µM]	.
CN(C)C(CNC(=O)/C=C/c1cccc(Cl)c1)c1ccccc1 (centres undefined)	-4%	.	.	-5%	.	18%	.
COc1cc2c(cc1OC)C1(Nc3c-2c(Cc2ccccc2)nn3-c2ccccc2)C(=O)Nc2ccccc21 (centres undefined)	-13%[46.1 µM]	-15%	2	?	?	-21%[38.3 µM]	.
O=C(NCCc1ccccc1)C1CCC(CNc2c(N3CCCCC3)c(=O)c2=O)CC1 (centres undefined)	5%	0%	.	-16%	6.3µM*	9%	6.3µM*
O=C(c1ccc(N2CCCC2=O)cc1)N1CCCCCC1	-4%[46.1 µM]	2%	-6	?	0.22µM*	-27%[38.3 µM]	0.28µM*
SMILES	NPSR antag	12-hLO inh	IMPase inh	ALDH1A1 inh-1	HPGD inh	IMPase Li inh	HPGD inh cf	others
COc1ccccc1NC(=O)c1sc2nc(Cc3ccccc3)cc(C(F)(F)F)c2c1N	-8%[46.1 µM]	5%	2	4%	-7%	9%[38.3 µM]	-18%
CC1CCN(c2c(NCC3CCC(C(=O)NCCc4ccccc4)CC3)c(=O)c2=O)CC1 (centres undefined)	-2%	1%	.	0%	6.3µM*	-1%	6.3µM*
Cc1ccc2nc(SCC(=O)Nc3ccc4sc(C)nc4c3)c(C#N)cc2c1	?	2%	-3	8%	-4%	?	.
COC(=O)c1sccc1NC(=O)CSc1nnnn1-c1ccccc1C	?	-9%	7	0.56µM*	?	29%[38.3 µM]	.	ALDH1A1 inh-2=0.79µM*
Cc1ccc(CCNC(=O)C2CCC(CNc3c(N4CCC(C)CC4)c(=O)c3=O)CC2)cc1 (centres undefined)	-37%	-7%	.	-5%	?	12%	14µM*
CSc1ccccc1C(=O)NC1CC2CCC1C2 (centres undefined)	-6%[46.1 µM]	1%	13	2%	-28%	19%[38.3 µM]	.
CCNC(=S)N/N=C1\CCCCc2ccccc21	-23%	-9%	.	?	-24%	7%	.
Cc1ccc(C)c2[nH]c(=O)c(CN(CCN3CCOCC3)Cc3nnnn3CC3CCCO3)cc12 (centres undefined)	5%[46.1 µM]	-2%	4	?	-15%	0%[38.3 µM]	.
CC1CCC(C(=O)O)NC1c1ccc(C#CCN(C)C)cc1 (centres undefined)	.	.	.	23%[13.5 µM]	.	.	.
Cc1ccc(/C=N/NC(=O)CSCc2ccc(Cl)cc2)cc1	7%[46.1 µM]	-27%	-2	-8%	-11%	13%[38.3 µM]	.
CCc1ccc(C2=NNC(=Nc3cccc(S(=O)(=O)N(C)C)c3)SC2)cc1	-1%	-5%	.	0%	-5%	-4%	.
COc1ccc(-c2cc(C(F)(F)F)n3nc(C(=O)Nc4cccc(Cl)c4Cl)cc3n2)cc1OC	.	.	-7	.	.	.	.
COCCNC(=O)C1CCC(Cn2c(=S)[nH]c3ccccc3c2=O)CC1 (centres undefined)	-17%[46.1 µM]	-3%	11	-6%	1.8µM*	20%[38.3 µM]	1.1µM*
Cc1ccc(Cn2c(CN3CCN(C(=O)c4ccco4)CC3)nc3c2c(=O)n(C)c(=O)n3C)cc1	-11%[46.1 µM]	-12%	2	0.16µM*	-11%	-19%[38.3 µM]	.	ALDH1A1 inh-2=0.5µM*
